Inconclusive results are not listed. Activity calls are given as the source filed them. Unless noted, how the calls were made is not given here.

Experiment [1] in a line: qHTS for Activators of Parkin Expression: LOPAC Validation Assay (FLuc Reporter) (AID 720573; active means well fitted curve in the direction sought with a large enough effect; an effect the other way counts as inactive or inconclusive). The note with it: Cell line, PRKN promoter firefly luciferase reporter, vehicle wells = 0, positive control = 100%; series mostly up to 46.1 µM. The method in brief: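 FLuc luminescence read-out from a neuronal line expressing a Parkin-promoter-driven coincidence reporter. Cells treated 24 h at 37 C, 5% CO2 with compounds at 7 concentrations; signal increase normalized to DMSO and positive control.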

Experiment [2] addresses T1, Hexokinase-4 (Homo sapiens) + Glucokinase regulatory protein (Homo sapiens) (UniProt P35557+Q14397). As to the kind of experiment: qHTS assay for inhibitors of recombinant human GCK-GKRP interaction: Diaphorase-coupled assay (AID 743205; active means well fitted curve in the direction sought with a large enough effect; an effect the other way counts as inactive or inconclusive). The note with it: G6PDH/diaphorase resorufin fluorescence; series mostly up to 57.5 µM. In short, it runs like this:
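Resorufin fluorescence (525/590 nm), read each minute over 30 min, reports GCK activity coupled via G6PDH and diaphorase. Reaction: 10 nM GST-GCK, 10 nM FLAG-GKRP, 5 mM glucose, 0.4 mM ATP, 0.15 mM NADP+, 0.1 mM resazurin.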

For experiment [3], the target named is T1, Hexokinase-4 (Homo sapiens) + Glucokinase regulatory protein (Homo sapiens). The experiment can be described thus: qHTS assay for inhibitors of recombinant human GCK-GKRP interaction: ADP-Glo assay (AID 743206; active means well fitted curve in the direction sought with a large enough effect; an effect the other way counts as inactive or inconclusive;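 further: plate controls were DMSO plus enzyme for no effect and no enzyme for full effect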). The following applies: ADP-Glo luminescence, 60 min, 0% = vehicle-only wells with enzyme present; series mostly up to 76.9 µM. The method in brief: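 Pin-transferred compounds meet a 15 nM GST-GCK/15 nM FLAG-GKRP/2 uM S6P mix (dispense concentrations). ATP is then added to 0.4 mM final with 5 mM glucose, and the reaction runs 60 min at room temperature. ADP is quantified luminescently.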

For experiment [4] the target is unchanged. The experiment can be described thus: qHTS assay for inhibitors of recombinant human GCK-GKRP interaction: HTRF assay (AID 743207; active means well fitted curve in the direction sought with a large enough effect; an effect the other way counts as inactive or inconclusive;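 further: 0% = DMSO with GCK present and -100% = DMSO wells lacking GCK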). The note with it: recombinant GCK-GKRP HTRF binding, 60 min; series mostly up to 57.5 µM. The method in brief: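 HTRF read-out (ex 320 nm; 615/665 nm emission) after 60 min RT equilibration of 5 nM GST-GCK, 5 nM FLAG-GKRP, 2 uM S6P, compound and anti-FLAG/anti-GST detection antibodies; signal normalized between DMSO wells with and without GCK.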

The nature of experiment [5]: qHTS Assay for Identifying Gametocytocidal Compounds (AID 743244; active means well fitted curve in the direction sought with a large enough effect; an effect the other way counts as inactive or inconclusive; further: potency means the concentration at half of the fitted maximal effect;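 on max response: on the % scale 0 is the no-effect control and ±100 the full control effect; actives lower the fluorescent signal which means gametocytes are killed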). The following applies: P. falciparum 3D7 stage III-V gametocytes, alamarBlue, 72 h; max response: stronger effect = lower value. In short, it runs like this:
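Stage III–V gametocytes of P. falciparum 3D7 were seeded at 20,000 cells/well onto pre-dispensed compounds. After 72 h, 37 °C, 5% CO2, alamarBlue was added for another 24 h.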

A short description of experiment [6]: qHTS assay for small molecule agonists of the antioxidant response element (ARE) signaling pathway measured by Nrf2-dependant transcriptional activity (AID 720636; active means well fitted curve in the direction sought with a large enough effect in the repeat runs; an effect the other way counts as inactive or inconclusive; further: % of control where 0% means no effect). The following applies: ARE-luc HepG2, Nrf2 luciferase reporter, 16 h; series mostly up to 92.4 µM. In short, it runs like this:
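Nrf2-dependent transcription is measured in ARE-luc HepG2 cells: compound is applied for 16 hr at 37 C after a 6 hr attachment period, and luciferase activity is quantified by luminescence using ONE-Glo.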

The nature of experiment [7]: qHTS assay for small molecule agonists of the antioxidant response element (ARE) signaling pathway measured by Nrf2-dependant transcriptional activity - cell viability counter screen (AID 720653; active means well fitted curve in the direction sought with a large enough effect in the repeat runs; an effect the other way counts as inactive or inconclusive; further: on the % scale 0 is the no-effect control and ±100 the full control effect). The following applies: ARE-bla HepG2 viability, CellTiter-Glo ATP luminescence, 16 h; max response: stronger effect = lower value. The method in brief: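 ARE-bla HepG2 cells treated with compounds for 16 h at 37C; this counter screen measures viability as intracellular ATP by CellTiter-Glo luminescence after 30 min at room temperature.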

Experiment [8] can be described thus: qHTS assay for cell viability of HEK293 cells (AID 743288; active means well fitted curve in the direction sought with a large enough effect; an effect the other way counts as inactive or inconclusive; further: on the % scale 0 is the no-effect control and ±100 the full control effect; nearly all actives have a fitted effect of over 50% in size). The note with it: ATP luminescence (CellTiter-Glo), 18 h; max response: stronger effect = lower value. The method in brief:
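ATP luminescence (CellTiter-Glo) reports metabolically competent cell number after parental HEK293 cells, 2,000/well, were treated with DMSO-dissolved compounds for 18 h at 37 C; reagent incubation 30 min, room temperature.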

Experiment [9] can be described thus: qHTS profiling of the MIPE4 collection as inhibitors of Plasmodium falciparum (3D7) proliferation (AID 743344).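 Further: scaled between DMSO vehicle wells and 0.29 µM artemisinin as full inhibition.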 The note with it: P. falciparum 3D7 in erythrocytes, SYBR Green DNA fluorescence, 72 h; at 28.5 µM (top of the series). In short, it runs like this:
(§1)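 Parasite DNA was quantified by SYBR Green I fluorescence (ex 485, em 535 nm) after overnight lysis in saponin/Triton buffer at room temperature. Cultures at 0.3% parasitemia and 2.5% hematocrit were first exposed to compound for 72 h at 37 C; signals were normalised to artemisinin (0.29 uM) and vehicle wells.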

The nature of experiment [10]: qHTS profiling of the MIPE4 collection as inhibitors of Plasmodium falciparum (DD2) proliferation (AID 743345). The following applies: P. falciparum Dd2 in erythrocytes, SYBR Green DNA, 72 h; at 28.5 µM (top of the series) unless noted. The method in brief: as §1
Experiment [11] is described as follows: qHTS profiling of the MIPE4 collection as inhibitors of Plasmodium falciparum (DD2) proliferation (Rep 2) (AID 743346). The note with it: P. falciparum Dd2 in erythrocytes, SYBR Green DNA, 72 h; at 28.5 µM (top of the series). The method in brief: as §1
Experiment [12] in a line: qHTS profiling of the MIPE4 collection as inhibitors of Plasmodium falciparum (HB3) proliferation (AID 743347).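 Further: plate controls were DMSO vehicle wells for no effect and artemisinin wells for full effect.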 The following applies: P. falciparum HB3 in erythrocytes, SYBR Green DNA, 72 h; at 28.5 µM (top of the series). In short, it runs like this:
as §1

A short description of experiment [13]: qHTS profiling for inhibitors of Plasmodium falciparum (3D7) proliferation (AID 743322).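 Further: infected erythrocytes exposed to compound for 72 h before lysis; 100% = DMSO vehicle wells and 0% = 0.29 µM artemisinin.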 The following applies: P. falciparum 3D7 proliferation; at 28.7 µM (top of the series) unless noted. In short, it runs like this: as §1
Experiment [14] is described as follows: qHTS profiling for inhibitors of Plasmodium falciparum (DD2) proliferation (AID 743323). The following applies: lower = more inhibition; at 28.7 µM (top of the series) unless noted. In short, it runs like this:
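SYBR Green fluorescence (ex 485, em 535 nm) of lysed cultures gives parasite DNA content; wells normalized to artemisinin (0.29 uM) and DMSO controls. Infected red cells: 0.3% parasitemia, 2.5% hematocrit, 72 h, 37 C.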

The nature of experiment [15]: qHTS profiling for inhibitors of Plasmodium falciparum (HB3) proliferation (AID 743324; active means well fitted curve in the direction sought with a large enough effect; an effect the other way counts as inactive or inconclusive). The following applies: Plasmodium falciparum HB3 blood-stage proliferation; at 28.7 µM (top of the series) unless noted. In short, it runs like this:
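SYBR Green fluorescence (485 ex/535 em) of lysed cultures, incubated overnight at room temperature in the dark, quantifies parasite DNA. Infected erythrocytes at 0.3% parasitemia and 2.5% hematocrit were exposed 72 h; values normalized to DMSO and 0.29 uM artemisinin controls.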

T1 sequence (P35557 whole entry, looked up): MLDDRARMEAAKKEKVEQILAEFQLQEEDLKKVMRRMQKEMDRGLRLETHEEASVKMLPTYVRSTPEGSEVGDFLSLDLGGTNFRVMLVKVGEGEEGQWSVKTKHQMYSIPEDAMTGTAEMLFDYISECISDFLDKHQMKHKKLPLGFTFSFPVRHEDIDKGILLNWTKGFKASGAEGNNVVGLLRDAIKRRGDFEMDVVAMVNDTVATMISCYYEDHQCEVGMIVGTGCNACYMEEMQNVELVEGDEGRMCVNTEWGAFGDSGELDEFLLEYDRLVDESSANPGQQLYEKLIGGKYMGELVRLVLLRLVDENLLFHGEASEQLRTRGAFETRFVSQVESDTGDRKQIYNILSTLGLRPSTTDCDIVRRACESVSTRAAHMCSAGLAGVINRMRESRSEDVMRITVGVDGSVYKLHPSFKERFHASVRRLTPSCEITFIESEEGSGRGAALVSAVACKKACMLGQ
T1 sequence (Q14397 whole entry, looked up): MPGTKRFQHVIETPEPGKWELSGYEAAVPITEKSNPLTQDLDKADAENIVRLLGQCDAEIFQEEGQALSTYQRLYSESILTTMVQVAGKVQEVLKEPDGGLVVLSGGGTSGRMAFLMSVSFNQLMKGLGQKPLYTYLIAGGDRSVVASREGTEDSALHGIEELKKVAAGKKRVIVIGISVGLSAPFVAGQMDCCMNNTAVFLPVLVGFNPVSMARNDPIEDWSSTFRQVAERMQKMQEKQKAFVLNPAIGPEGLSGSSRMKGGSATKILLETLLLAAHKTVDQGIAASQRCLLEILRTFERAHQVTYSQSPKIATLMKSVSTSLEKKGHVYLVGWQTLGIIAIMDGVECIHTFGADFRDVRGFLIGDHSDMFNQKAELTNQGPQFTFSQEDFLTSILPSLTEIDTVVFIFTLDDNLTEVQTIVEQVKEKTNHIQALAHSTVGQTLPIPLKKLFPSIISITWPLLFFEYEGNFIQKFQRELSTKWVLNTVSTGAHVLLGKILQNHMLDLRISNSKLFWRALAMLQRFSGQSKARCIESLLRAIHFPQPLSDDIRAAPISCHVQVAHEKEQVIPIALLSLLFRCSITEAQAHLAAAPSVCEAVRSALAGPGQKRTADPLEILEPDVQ

Turning to `CC(C)Oc1cccnc1N(C)C1CCN(Cc2ccccc2)CC1`, the molecule was classed as inactive in experiment [1], in experiment [2], in experiment [3] and in [4]. For the same molecule, the max response in [5] was -6.11% (inactive).
Take `CCCCCC[C@H]1C(=O)O[C@H](C)[C@H](NC(=O)c2cccc(NC=O)c2O)C(=O)O[C@@H](C)[C@@H]1OC(=O)CC(C)C`: the Potency result in experiment [6] was “inactive”. The max response in experiment [7] was -26.8% (inactive); in experiment [8], -27.4% (inactive). The molecule also gave a parasite growth, % of DMSO control in experiment [9] of 12%. Besides, the parasite growth remaining, % of DMSO control (lower = more inhibition) in experiment [10] came out at 17.3%. The parasite growth, % of control (lower = inhibition) in experiment [11] worked out at 14.5%. In [12], this molecule came in with a growth, % of control of 26.2%.
Take `Oc1ccc2c3c1O[C@H]1c4[nH]c5c(c4C[C@@]4(O)[C@@H](C2)N(CC2CC2)CC[C@]314)C[C@@]1(O)[C@H]2Cc3ccc(O)c4c3[C@@]1(CCN2CC1CC1)[C@H]5O4`: the result in experiment [1], in experiment [2], in experiment [3] and in [4] was inactive. Besides, the parasite growth, % of DMSO control in [9] stood at 10.3%. In addition, the parasite growth remaining, % of DMSO control (lower = more inhibition) in experiment [10] was 25.9%. The parasite growth, % of control (lower = inhibition) in [11] came to 13%. Besides, in experiment [12], the growth, % of control came to 4.03%.
With `CC[C@@H](C(=O)O)C1CC[C@H](C)C([C@@H](C)[C@H](O)[C@H](C)C(=O)[C@H](CC)C2O[C@]3(C=C[C@@H](O)[C@]4(CC[C@@](C)(C5CC[C@](O)(CC)[C@H](C)O5)O4)O3)[C@H](C)C[C@@H]2C)O1` (stereo partly drawn), in experiment [5], the Potency was 0.0526 µM (active).
Take `CC(C)[C@H]1C(=O)N[C@H](CO)Cc2c[nH]c3cccc(c23)N1C`: in experiment [13], the remaining parasite growth % (stronger effect = lower value) came out at 107%. In [14], this molecule gave an activity, percent of control of 97.3%. Moreover, the remaining proliferation (% of control), lower = more inhibition in experiment [15] is 80%. For the same molecule, in experiment [9], the parasite growth, % of DMSO control worked out at 87.1%. Further, the parasite growth remaining, % of DMSO control (lower = more inhibition) in experiment [10] was 97.6%. Also, the parasite growth, % of control (lower = inhibition) in experiment [11] amounted to 147%. In experiment [12], the growth, % of control worked out at 88.8%.
Regarding `Cc1c(C(=O)Nc2cccc(C(F)(F)F)c2)cc(-c2ccccc2)n1CCCN1CCOCC1`, the max response in experiment [5] was 12.4% (inactive). Also, the remaining parasite growth % (stronger effect = lower value) in [13] is 8.32%. This molecule also registered an activity, percent of control in experiment [14] of 17.4%. In [15], this molecule came in with a remaining proliferation (% of control), lower = more inhibition of 9.01%. The same molecule displayed a parasite growth, % of DMSO control in experiment [9] of 19.9%. The parasite growth remaining, % of DMSO control (lower = more inhibition) in experiment [10] came to 69.6%. In addition, the parasite growth, % of control (lower = inhibition) in [11] came out at 16.5%. In experiment [12], this molecule returned a growth, % of control of 10.9%.
With `O=C(Oc1ccc([N+](=O)[O-])cc1)N1CCC(C(O)(c2ccc3c(c2)OCO3)c2ccc3c(c2)OCO3)CC1`, in experiment [5], the max response is -4.93% (inactive). The remaining parasite growth % (stronger effect = lower value) in [13] came out at 26.6%. Also, in experiment [14], the activity, percent of control came to 90.2%. In experiment [15], this molecule gave a remaining proliferation (% of control), lower = more inhibition of 75.8%. The parasite growth, % of DMSO control in experiment [9] was determined as 63%. In addition, the parasite growth remaining, % of DMSO control (lower = more inhibition) in experiment [10] came to 78.9%. In addition, the parasite growth, % of control (lower = inhibition) in experiment [11] came to 33.6%. Moreover, the growth, % of control in experiment [12] came out at 77.1%.
For the molecule `Cc1nc(-c2ccc(-c3ccc(C(=O)N4CCc5cc6c(cc54)C4(CCN(C)CC4)CO6)cc3)c(C)c2)no1`, in experiment [5], the max response was -4.85% (inactive). For the same molecule, the remaining parasite growth % (stronger effect = lower value) in experiment [13] stood at 36.2%. The same molecule came in with an activity, percent of control in experiment [14] of 63.3%. The remaining proliferation (% of control), lower = more inhibition in experiment [15] was 17.2%. This molecule yielded a parasite growth, % of DMSO control in [9] of 76%. In experiment [10], the parasite growth remaining, % of DMSO control (lower = more inhibition) amounted to 101%. Besides, the parasite growth, % of control (lower = inhibition) in [11] worked out at 77.5%. Also, in experiment [12], the growth, % of control was determined as 43.5%.
In the case of `C[C@@]12O[C@@H](C[C@]1(O)CO)n1c3ccccc3c3c4c(c5c6ccccc6n2c5c31)CNC4=O`, in [5], the Potency is 5.9 µM (active).
In experiment [9], `O=c1[nH]c2ccccc2n1C1CCN(Cc2ccc(-c3[nH]c4cc5ncnc5cc4nc3-c3ccccc3)cc2)CC1` registered a parasite growth, % of DMSO control of 4.63%. Besides, the parasite growth remaining, % of DMSO control (lower = more inhibition) in experiment [10] turned out to be 6.7%. Also, the parasite growth, % of control (lower = inhibition) in experiment [11] is 14.2%. The same molecule showed a growth, % of control in experiment [12] of 4.58%.
Consider `Cc1nc2cnc3ccc(C#Cc4cccnc4)cc3c2n1-c1ccc(C(C)(C)C#N)cc1`, for which the Potency in experiment [5] was 5.9 µM (active).

The values are drawn from PubChem BioAssay (NCATS).
